Among the data in ChEMBL document CHEMBL2218924, “A broad activity screen in support of a chemogenomic map for kinase signalling research and drug discovery” (Biochem J, 2013) are residual activity values, retold here.

For assay [1], the target named is T1, Ephrin type-A receptor 3 (Homo sapiens) (UniProt P29320).
T1 sequence (whole entry): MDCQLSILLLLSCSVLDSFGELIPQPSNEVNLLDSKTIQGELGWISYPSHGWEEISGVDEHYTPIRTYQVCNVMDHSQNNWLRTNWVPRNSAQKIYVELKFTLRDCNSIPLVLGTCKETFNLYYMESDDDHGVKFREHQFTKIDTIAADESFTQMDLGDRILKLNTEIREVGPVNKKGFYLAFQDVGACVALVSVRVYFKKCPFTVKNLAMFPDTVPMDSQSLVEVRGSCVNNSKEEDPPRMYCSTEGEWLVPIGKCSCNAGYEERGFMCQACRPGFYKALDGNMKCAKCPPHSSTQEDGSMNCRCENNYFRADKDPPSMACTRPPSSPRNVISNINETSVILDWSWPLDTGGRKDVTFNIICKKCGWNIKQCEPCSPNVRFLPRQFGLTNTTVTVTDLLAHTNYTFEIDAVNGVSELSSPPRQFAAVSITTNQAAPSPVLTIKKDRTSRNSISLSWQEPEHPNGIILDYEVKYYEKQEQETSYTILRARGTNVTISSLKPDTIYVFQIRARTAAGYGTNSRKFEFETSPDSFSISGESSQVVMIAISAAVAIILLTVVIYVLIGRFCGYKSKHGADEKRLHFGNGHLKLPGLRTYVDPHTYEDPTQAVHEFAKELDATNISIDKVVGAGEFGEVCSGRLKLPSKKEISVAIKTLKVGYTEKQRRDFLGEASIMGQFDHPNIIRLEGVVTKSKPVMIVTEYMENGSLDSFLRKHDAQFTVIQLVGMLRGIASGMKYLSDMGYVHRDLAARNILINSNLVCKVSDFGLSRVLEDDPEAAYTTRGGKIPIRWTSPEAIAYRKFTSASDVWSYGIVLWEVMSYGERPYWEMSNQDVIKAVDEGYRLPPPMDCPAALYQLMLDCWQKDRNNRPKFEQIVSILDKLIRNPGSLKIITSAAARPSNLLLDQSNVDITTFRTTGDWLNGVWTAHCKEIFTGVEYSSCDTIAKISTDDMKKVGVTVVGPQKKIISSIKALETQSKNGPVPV
To be noted: at 10 µM.

Assay [2] deals with Ephrin type-A receptor 4 (Homo sapiens) (UniProt P54764). To be noted: at 1 µM.
Chain of Ephrin type-A receptor 4 (Homo sapiens) (P54764 whole entry): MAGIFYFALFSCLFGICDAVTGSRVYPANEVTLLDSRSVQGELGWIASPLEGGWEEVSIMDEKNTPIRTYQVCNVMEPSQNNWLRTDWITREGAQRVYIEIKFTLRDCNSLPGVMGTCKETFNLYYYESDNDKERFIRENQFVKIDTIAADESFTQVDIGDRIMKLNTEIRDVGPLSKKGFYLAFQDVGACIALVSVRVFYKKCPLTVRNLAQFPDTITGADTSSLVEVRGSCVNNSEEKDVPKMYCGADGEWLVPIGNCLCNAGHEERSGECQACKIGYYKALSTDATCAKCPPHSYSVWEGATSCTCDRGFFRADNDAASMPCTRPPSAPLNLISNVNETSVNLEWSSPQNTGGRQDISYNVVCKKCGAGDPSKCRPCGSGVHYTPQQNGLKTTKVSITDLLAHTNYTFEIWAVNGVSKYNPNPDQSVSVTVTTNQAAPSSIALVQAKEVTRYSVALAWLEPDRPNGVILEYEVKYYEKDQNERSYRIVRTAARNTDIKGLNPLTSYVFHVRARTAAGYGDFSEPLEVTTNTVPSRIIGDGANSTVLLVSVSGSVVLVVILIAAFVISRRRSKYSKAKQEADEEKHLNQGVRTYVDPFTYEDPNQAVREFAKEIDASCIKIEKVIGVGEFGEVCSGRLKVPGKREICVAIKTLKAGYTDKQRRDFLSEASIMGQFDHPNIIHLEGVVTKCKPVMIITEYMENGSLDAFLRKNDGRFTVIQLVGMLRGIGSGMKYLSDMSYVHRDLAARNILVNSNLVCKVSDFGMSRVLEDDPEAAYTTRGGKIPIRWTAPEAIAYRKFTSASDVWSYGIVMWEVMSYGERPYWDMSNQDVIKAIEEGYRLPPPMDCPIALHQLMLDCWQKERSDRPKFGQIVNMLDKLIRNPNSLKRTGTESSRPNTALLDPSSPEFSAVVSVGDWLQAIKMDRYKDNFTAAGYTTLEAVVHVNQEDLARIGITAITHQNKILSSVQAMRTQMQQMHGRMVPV
Assay [3] shares this target. To be noted: at 10 µM.
In assay [4] the target is Ephrin type-A receptor 5 (Homo sapiens) (UniProt P54756). Conditions: at 1 µM.
Chain of Ephrin type-A receptor 5 (Homo sapiens) (P54756 whole entry): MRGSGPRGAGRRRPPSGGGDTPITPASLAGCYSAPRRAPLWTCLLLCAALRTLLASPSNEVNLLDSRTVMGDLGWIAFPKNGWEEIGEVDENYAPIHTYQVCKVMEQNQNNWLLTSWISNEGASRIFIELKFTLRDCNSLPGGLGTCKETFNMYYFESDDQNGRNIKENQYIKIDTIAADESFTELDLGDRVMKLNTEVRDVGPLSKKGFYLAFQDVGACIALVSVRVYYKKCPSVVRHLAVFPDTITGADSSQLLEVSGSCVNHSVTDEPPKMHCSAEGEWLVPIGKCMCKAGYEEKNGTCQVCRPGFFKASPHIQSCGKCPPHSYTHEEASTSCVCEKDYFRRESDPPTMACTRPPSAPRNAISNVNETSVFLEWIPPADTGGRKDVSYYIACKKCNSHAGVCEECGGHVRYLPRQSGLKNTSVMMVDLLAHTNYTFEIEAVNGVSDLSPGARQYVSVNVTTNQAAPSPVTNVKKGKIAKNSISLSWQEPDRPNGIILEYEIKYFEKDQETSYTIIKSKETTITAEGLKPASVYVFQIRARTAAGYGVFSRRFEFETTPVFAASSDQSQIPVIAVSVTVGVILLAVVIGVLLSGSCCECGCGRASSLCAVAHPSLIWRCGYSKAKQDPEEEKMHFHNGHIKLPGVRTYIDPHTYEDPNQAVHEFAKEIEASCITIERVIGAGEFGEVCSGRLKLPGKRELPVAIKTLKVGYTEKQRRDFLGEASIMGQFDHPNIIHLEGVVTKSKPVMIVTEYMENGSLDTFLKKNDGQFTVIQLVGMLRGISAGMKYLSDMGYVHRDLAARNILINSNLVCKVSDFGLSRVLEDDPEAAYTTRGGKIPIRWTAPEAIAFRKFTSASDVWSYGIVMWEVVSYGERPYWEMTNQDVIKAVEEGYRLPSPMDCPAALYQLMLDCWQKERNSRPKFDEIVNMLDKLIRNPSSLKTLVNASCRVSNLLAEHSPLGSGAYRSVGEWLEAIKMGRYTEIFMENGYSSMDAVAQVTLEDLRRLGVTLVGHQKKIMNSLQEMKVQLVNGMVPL
For assay [5] the target is unchanged. To be noted: at 10 µM.
The target of assay [6] is Ephrin type-A receptor 7 (Homo sapiens) (UniProt Q15375). To be noted: at 1 µM.
Chain of Ephrin type-A receptor 7 (Homo sapiens) (Q15375 28-998 limits assumed): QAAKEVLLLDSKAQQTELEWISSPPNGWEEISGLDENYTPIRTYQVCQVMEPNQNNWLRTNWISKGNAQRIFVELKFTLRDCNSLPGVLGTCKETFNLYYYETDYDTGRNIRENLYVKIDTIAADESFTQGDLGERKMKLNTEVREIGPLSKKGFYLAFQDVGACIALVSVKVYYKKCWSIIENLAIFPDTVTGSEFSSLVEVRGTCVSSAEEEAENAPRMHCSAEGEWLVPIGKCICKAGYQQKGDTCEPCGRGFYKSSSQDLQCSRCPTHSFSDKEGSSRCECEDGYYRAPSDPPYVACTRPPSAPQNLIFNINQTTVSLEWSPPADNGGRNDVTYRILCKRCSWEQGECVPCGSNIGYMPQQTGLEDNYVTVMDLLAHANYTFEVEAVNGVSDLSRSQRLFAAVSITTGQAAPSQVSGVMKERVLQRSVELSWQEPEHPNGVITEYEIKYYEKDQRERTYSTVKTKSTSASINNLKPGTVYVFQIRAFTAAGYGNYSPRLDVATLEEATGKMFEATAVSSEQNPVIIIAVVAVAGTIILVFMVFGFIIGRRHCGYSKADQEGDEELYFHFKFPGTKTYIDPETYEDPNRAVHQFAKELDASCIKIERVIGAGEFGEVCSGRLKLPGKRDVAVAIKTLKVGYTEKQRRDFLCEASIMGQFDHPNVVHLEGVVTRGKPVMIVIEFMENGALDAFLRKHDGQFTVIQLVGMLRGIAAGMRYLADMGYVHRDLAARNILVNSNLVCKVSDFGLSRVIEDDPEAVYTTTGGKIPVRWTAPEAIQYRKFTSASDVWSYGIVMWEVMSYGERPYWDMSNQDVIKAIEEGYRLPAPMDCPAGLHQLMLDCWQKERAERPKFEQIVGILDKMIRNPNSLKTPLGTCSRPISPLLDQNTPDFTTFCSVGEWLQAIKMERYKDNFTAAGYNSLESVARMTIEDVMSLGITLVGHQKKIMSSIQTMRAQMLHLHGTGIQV
The target is the same in assay [7]. Conditions: at 10 µM.
The target in assay [8] is T2, Ephrin type-A receptor 8 (Homo sapiens) (UniProt P29322).
T2 sequence (whole entry): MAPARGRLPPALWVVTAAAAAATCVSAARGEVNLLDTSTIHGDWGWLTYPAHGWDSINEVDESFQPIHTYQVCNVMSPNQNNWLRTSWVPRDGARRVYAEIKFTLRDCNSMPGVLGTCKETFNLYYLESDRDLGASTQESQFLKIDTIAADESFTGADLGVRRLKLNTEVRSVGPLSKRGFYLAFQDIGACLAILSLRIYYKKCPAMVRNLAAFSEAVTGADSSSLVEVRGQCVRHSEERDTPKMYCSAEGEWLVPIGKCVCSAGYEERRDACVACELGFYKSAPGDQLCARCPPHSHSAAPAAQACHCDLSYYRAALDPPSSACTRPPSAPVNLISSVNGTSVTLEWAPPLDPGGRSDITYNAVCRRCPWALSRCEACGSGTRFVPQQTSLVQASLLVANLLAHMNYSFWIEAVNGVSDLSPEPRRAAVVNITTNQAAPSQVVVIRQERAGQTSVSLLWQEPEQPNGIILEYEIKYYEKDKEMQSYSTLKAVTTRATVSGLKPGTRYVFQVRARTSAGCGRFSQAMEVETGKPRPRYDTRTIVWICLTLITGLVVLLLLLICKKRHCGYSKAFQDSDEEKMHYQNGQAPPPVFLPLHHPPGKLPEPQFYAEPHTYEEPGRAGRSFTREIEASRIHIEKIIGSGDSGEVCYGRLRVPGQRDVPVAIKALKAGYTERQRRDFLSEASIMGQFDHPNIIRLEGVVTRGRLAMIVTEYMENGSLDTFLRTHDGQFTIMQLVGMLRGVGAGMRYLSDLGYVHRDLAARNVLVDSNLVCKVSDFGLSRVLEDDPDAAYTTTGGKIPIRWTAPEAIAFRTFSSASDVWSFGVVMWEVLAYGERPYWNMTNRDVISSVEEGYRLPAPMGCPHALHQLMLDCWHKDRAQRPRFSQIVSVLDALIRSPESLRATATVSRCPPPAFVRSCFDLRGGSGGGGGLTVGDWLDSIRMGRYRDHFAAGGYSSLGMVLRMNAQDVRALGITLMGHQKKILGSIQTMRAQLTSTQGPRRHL
To be noted: at 1 µM.

For assay [9], the target named is T2, Ephrin type-A receptor 8 (Homo sapiens). To be noted: at 10 µM.
For assay [10], the target named is T3, Ephrin type-B receptor 1 (Homo sapiens) (UniProt P54762).
T3 sequence (whole entry): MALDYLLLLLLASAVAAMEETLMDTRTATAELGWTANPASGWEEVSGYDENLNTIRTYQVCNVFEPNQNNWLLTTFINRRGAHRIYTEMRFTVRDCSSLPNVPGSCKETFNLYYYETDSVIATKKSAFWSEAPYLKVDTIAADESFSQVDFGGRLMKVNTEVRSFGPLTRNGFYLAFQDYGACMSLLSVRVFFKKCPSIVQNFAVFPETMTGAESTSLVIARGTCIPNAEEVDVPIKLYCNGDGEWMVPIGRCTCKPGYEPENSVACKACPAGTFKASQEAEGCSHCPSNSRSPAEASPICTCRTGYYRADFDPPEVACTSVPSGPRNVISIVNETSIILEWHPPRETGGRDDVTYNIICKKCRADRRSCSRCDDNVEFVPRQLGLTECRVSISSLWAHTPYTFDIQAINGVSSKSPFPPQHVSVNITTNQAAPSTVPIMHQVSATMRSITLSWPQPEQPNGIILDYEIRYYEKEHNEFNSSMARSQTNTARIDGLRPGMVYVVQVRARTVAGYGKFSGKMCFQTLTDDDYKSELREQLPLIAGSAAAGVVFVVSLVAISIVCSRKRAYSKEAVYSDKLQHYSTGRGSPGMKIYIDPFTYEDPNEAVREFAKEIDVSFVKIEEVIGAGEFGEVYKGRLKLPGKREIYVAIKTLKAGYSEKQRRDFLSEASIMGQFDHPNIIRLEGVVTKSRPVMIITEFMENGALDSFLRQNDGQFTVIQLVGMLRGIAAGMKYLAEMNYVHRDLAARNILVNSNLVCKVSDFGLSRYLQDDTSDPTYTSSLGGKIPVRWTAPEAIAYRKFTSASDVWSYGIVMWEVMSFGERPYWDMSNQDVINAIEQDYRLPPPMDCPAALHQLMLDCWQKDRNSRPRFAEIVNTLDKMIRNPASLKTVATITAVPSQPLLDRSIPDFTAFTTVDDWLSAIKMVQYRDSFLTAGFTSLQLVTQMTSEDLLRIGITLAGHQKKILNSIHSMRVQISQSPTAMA
To be noted: at 1 µM.

As usually defined, the residual activity is the signal under treatment as a percentage of the control signal. For `O=C1NC(=O)/C(=C/c2ccc3c(c2)OC(F)(F)O3)S1`, the residual activity in assay [1] came out at 93%; in assay [2] it was 116%; in assay [3], 105%; in assay [4], 115%; in [5], 103%; in assay [6] it was 89%. Also, the residual activity in assay [7] came to 102%; in assay [8], 111%; in [9], 99%; in [10], 115%.
